High-throughput results deposited in PubChem by several laboratories.
Compounds with a hit are over-represented: about 3.1% of the library has one in this group of screens.
PP1 inh – blocks human PP1-alpha phosphatase, a PP5 counter-screen; AID 2235; purified PP1alpha, OMFP fluorescence; hit rate 0.9% among 320,000; P62136; inhibition, % at 6.7 µM;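 active = inhibition above the mean inhibition of all tested compounds plus 3 SD, computed separately for each screening campaign, cut at about 15% in these data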
PP5 inh – inhibitors of human protein phosphatase 5 (PP5); hit rate 0.18% among 320,000; purified PP5c, OMFP substrate fluorescence; inhibition, % at 6.7 µM; P53041;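 active = inhibition above the campaign's mean inhibition across all tested compounds plus 3 SD, cut at about 9.5% in these data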;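 also: 0% = DMSO only and 100% = 100 µM cantharidin control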
Target sequence (P53041 whole entry, looked up): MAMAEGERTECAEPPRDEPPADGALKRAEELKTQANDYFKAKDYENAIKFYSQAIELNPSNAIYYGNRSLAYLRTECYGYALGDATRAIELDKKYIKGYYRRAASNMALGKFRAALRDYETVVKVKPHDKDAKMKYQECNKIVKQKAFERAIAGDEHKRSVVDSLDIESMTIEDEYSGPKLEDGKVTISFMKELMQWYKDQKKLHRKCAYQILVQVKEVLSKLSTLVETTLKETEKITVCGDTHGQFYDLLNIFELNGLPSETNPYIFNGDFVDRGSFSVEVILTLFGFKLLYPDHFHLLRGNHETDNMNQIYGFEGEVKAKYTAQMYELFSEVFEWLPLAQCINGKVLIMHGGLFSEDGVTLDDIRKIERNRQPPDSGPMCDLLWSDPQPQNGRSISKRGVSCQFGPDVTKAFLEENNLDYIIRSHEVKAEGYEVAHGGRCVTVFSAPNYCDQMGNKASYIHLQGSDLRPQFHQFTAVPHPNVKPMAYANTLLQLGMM
CSC inhib – blocks cancer stem cells | cancer stem cell-like cells viability, luminescence | inhibition, % at 7.5 µM | hit rate 1.1% among 300,000 | AID 2717; in the data active = inhibition above about 75%; inconclusive = no clear call, values can overlap the other calls; tested in HMLE shEcad cells
SKKanGAS inh – inhibitors of SKKanGAS S. pyogenes growth in kanamycin (SK-promoter or general growth effect); BacTiter-Glo, 6 h; inhibition, % at 7.5 µM; hit rate 1.3% among 300,000; AID 1662;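 active = mean replicate score, as percent of positive control median, at least 50; inconclusive = mean below 50 but one replicate at or above 50; inactive = mean and every replicate below 50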;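 also: strain carries kanamycin resistance gene driven by streptokinase promoter and grows in 40 µg/ml kanamycin; loss of luminescence reflects streptokinase promoter inhibition or plain growth inhibition; 0% = median of DMSO wells and 100% = positive control at its reference dose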
Beta cell apopt – beta cell apoptosis inhibition; INS-1E cytokine-induced death, ATP luminescence, 48 h; percent of positive-control rescue, neutral wells zero; protection from apoptosis, % (no concentration beside the values); hit rate 0.8% among 300,000; AID 435005;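 active = Every replicate reaches about 75%, or at least half do and their mean reaches it too, limit read from the data; inconclusive = At least half of replicates reach the limit but their mean does not; inactive = Under half of replicates reach the limit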;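 also: 0% = cytokine-treated negative control wells and 100% = positive control rescue; higher means more ATP so stronger rescue from cytokine killing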
* hit, by the source's call; ? = inconclusive; / = no result shown.

SMILES | PP1 inh | PP5 inh | CSC inhib | SKKanGAS inh | Beta cell apopt
Cc1nc2ccccc2n1-c1nc(-c2ccco2)cc(C(F)(F)F)n1 | -2.6 | -0.1 | 148.5* | -6.6 | 131.0*
O=[N+]([O-])c1cc(Cl)ccc1Sc1cccc2cccnc12 | -0.5 | 1.5 | -2.8 | 9.1 | 8.0
Cc1cc(N2C(=O)C(O)=C(C(=O)c3cc4ccccc4o3)C2c2cccs2)no1 (stereo not given) | 18.7* | 2.7 | -18.7 | 13.2 | -0.1
Cc1nn(C)c(C)c1C1C(C#N)=C(N)OC2=C1C(=O)CC(C)(C)C2 (stereo not given) | -1.7 | 1.0 | -5.2 | 0.5 | 6.4
Nc1nc(NCCO)nc(N2CCCCCC2)c1[N+](=O)[O-] | -0.1 | -1.5 | -2.0 | 0.3 | -1.9
Cc1ccc(S(=O)(=O)Nc2cccc3ncccc23)cc1 | -1.0 | 2.3 | -6.2 | 0.3 | 1.5
O=C1Nc2ccc(Br)cc2C1(O)c1ccccc1 (stereo not given) | -3.8 | 0.0 | 6.2 | 4.5 | -2.9
Cc1ccc(S(=O)(=O)CC2CSc3nc4ccccc4n32)cc1 (stereo not given) | -0.2 | 0.8 | 6.1 | 2.8 | 91.9*
COc1ccc(C(=O)NNC(=S)NC(=O)c2ccc(Cl)cc2)cc1 | -1.6 | 2.4 | 32.4 | 79.1* | 11.4
O=C(Nc1nccs1)c1ccc(-c2ccc(Cl)cc2Cl)o1 | 3.4 | -0.9 | 22.9 | 16.3 | 5.5
CCCC[C@@H](CN[C@H](C)CNC)NCC1CCC(C(C)(C)C)CC1 (stereo not given in full) | -0.9 | 2.9 | 126.1* | 20.9 | 93.4*
O=C(CN(c1cccc(Br)c1)S(=O)(=O)c1ccccc1)N/N=C/c1cc([N+](=O)[O-])ccc1O | 16.5* | 2.8 | 22.7 | 118.9* | /
Cc1cc(=O)[nH]c(SCC(=O)/C=C2\N(C)c3ccccc3C2(C)C)n1 | -0.7 | 2.0 | -8.2 | -7.9 | 116.6*
Cc1ccc(-c2nnn(CC(=O)Nc3ccc(S(=O)(=O)N4CCC(C)CC4)cc3)n2)cc1 | 15.6* | 3.0 | -5.4 | 8.1 | 49.8
O=C(Nc1cc(S(=O)(=O)N2CCCCC2)ccc1O)c1ccccc1NS(=O)(=O)c1ccc(F)c(F)c1 | 16.1* | -5.6 | 10.1 | 26.5 | 0.2
Cc1ccc(C2C(C(=O)c3cc4ccccc4o3)=C(O)C(=O)N2c2cc(C)on2)cc1 (stereo not given) | 21.6* | -0.6 | -8.7 | 58.7* | -1.9
CN1/C(=C\C(=O)CN2C(=O)NC3(CCCCCC3)C2=O)C(C)(C)c2ccccc21 | 3.6 | 0.7 | -10.3 | 4.4 | 112.7*
C/C(=N\NC(=O)C(C)Oc1ccc([N+](=O)[O-])cc1)c1ccccn1 (stereo not given) | -3.4 | 0.4 | 52.5 | 3.6 | 90.3*
COc1cc(NC(=O)c2cc(C)on2)cc(C(=O)Nc2cccc(C(F)(F)F)c2)c1 | -1.2 | 6.5 | 87.7* | 10.2 | 38.4
O=C(Nc1nc2ccccc2[nH]1)c1ccc(Br)o1 | -0.6 | 2.1 | 10.6 | 3.6 | 10.6
CC(C)C(=O)N1N=C(c2ccc(NS(C)(=O)=O)cc2)CC1c1cccs1 (stereo not given) | -1.7 | 1.0 | -7.5 | -4.4 | -9.2
Cc1ccc(S(=O)(=O)N2CCC(C(=O)Nc3ccc(S(=O)(=O)N4CCCC4)cc3)CC2)cc1 | 1.3 | 2.9 | / | -1.4 | 1.8
CCn1cc(Cl)c(C(=O)N2N=C(c3ccc4ccccc4c3)CC2c2ccccc2O)n1 (stereo not given) | 13.3 | 3.9 | 26.1 | 50.2* | -8.9
CS(=O)(=O)Nc1ccc(C2=NN(C(=O)C3CCCCC3)C(c3cccs3)C2)cc1 (stereo not given) | -1.3 | -3.3 | -2.1 | 82.6* | -1.3
O=C(COc1ccccc1)Nc1nnc(-c2ccccc2)o1 | 15.4* | 1.3 | -2.2 | 3.9 | /
SMILES | PP1 inh | PP5 inh | CSC inhib | SKKanGAS inh | Beta cell apopt
Cc1ccccc1N=C1NC(=O)/C(=C/c2cccnc2)S1 | -1.0 | 0.6 | 0.1 | 29.6 | -2.4
Cc1cc(Cl)ccc1OCC(=O)Nc1nc(-c2cccnc2)cs1 | 2.3 | -0.8 | 2.2 | -5.3 | -3.2
CC(C)c1ccc(COc2ccc(C(=O)N3CCOCC3)cc2)cc1 | 0.1 | 4.1 | 7.3 | 3.9 | 75.8*
COc1ccc(NC(=O)c2ccc(COc3ccccc3Br)o2)cc1OC | -0.8 | 1.1 | 96.4* | 5.7 | 7.1
CC(C)(C)OC(=O)C[C@H]1C/C=C\C[C@H](CC(=O)N[C@H](CO)Cc2ccccc2)C(=O)N2CCC[C@H]2COC1=O | / | / | -12.1 | / | -0.9
O=C(NCCN1CCOCC1)c1ccncc1 | 2.2 | 1.2 | -10.3 | 1.8 | -2.8
CCOc1ccc(NC(=O)Nc2ccc(Cc3ccncc3)cc2)cc1 | -0.6 | 0.8 | 80.4* | -1.8 | 39.0
Cc1ccc(-c2nn(-c3ccccc3)cc2C2CC(c3ccccc3)=NN2C(=O)CCC(=O)O)cc1 (stereo not given) | 17.4* | 4.9 | -1.6 | 1.3 | -6.2
COc1ccc(C#Cc2c(-c3ccsc3)oc3ccc(N4CCOCC4)cc23)cc1 | 4.5 | -0.2 | 47.3 | -2.2 | -2.1
O=C(CSc1nnc(CNC(=O)c2cccs2)o1)Nc1ccccc1F | -3.5 | 1.7 | -2.0 | -0.7 | -1.3
CCN(CC)c1nc2cc(C)ccc2cc1/C=C(\C#N)C(N)=O | 3.0 | 4.6 | -5.4 | -9.0 | -4.0
Cc1ccc(NC(=S)NCCSc2ccc(Cl)cc2)cc1 | 4.8 | 4.4 | 10.5 | 7.7 | -11.9
CC(=O)c1ccc(NC(=O)c2ccc([N+](=O)[O-])o2)cc1 | / | / | 79.6* | 8.7 | -7.7
O=C(Nc1ccccc1C(=O)NC(Cc1ccc(O)cc1)C(=O)O)c1ccccc1 (stereo not given) | -0.8 | -1.4 | -11.1 | -0.2 | -0.4
CC(C)c1ccc(Nc2ccc(C(=O)O)cc2[N+](=O)[O-])cc1 | 0.6 | -0.8 | -5.9 | 13.0 | -4.6
COc1ccc(C(=O)Nc2ccc(C(=O)N3CCC(C)CC3)cc2)cc1OC | -2.5 | -0.5 | -12.2 | 7.3 | /
O=C(O)c1ccc(N2C(=O)CC(SC(=NCc3ccc4c(c3)OCO4)Nc3ccc(F)cc3)C2=O)cc1 (stereo not given) | 11.5 | 5.7 | 1.5 | 59.5* | -6.2
O=S(=O)(/C=C/c1ccccc1)N1CCN(c2nc(-c3ccccc3)nc3ccccc23)CC1 | 2.6 | 0.6 | 6.0 | 6.2 | 11.4
Cn1c(SCC(=O)NC2(C#N)CCCCC2)nnc1-c1cccnc1 | 0.9 | 0.9 | -2.6 | 54.0* | /
Fc1cccc(Cl)c1C1Nc2cccc3cccc(c23)N1 | 6.5 | 3.4 | -4.3 | 25.3 | /
Cc1ccc(N(C(=O)CCl)C(C(=O)NC2CCCCC2)c2cccnc2)cc1C (stereo not given) | 5.7 | 4.3 | 88.3* | -2.9 | 1.1
O=C(NC12CC3CC(CC(C3)C1)C2)c1ccc(-c2ccccc2Cl)o1 | -0.2 | 0.6 | 125.0* | 39.1 | 15.8
Cc1c(OCC(=O)NC(Cc2ccc(Cl)cc2)C(=O)O)ccc2c(-c3ccccc3)cc(=O)oc12 (stereo not given) | 17.2* | -8.0 | 14.1 | 24.3 | 1.1
Cc1ccc(C(=O)c2oc3ccccc3c2N)cc1 | 0.1 | 1.9 | -3.0 | 0.6 | -3.9
